# This is part of a sample that, as a whole, favours compounds with a hit. Of some 79,000 tested, about 15% had one in any assay. Values without a mark were called inactive. The source made the active and inactive calls. No stated cut-off is given here; in the data, active means growth inhibition above about 70%; inactive means the rest.
# Assays:
# [1] = NCI Yeast Anticancer Drug Screen. Data for the rad50 strain (AID 155);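 further: 0% = growth of vehicle-only cultures of the same strain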; conditions: S. cerevisiae rad50 strain growth inhibition, stronger effect = higher value
# In short: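 Growth of the mutant yeast was measured after compound exposure and referenced to vehicle-treated cultures.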
# [2] = NCI Yeast Anticancer Drug Screen. Data for the mec2-1 strain (AID 157); conditions: S. cerevisiae mec2-1 strain, stronger effect = higher value
# In short: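 Yeast mec2-1 mutant treated with compound. Readout: growth inhibition vs vehicle controls.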
# [3] = NCI Yeast Anticancer Drug Screen. Data for the sgs1 mgt1 strain (AID 161);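 further: 0% = growth of cultures given vehicle only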; conditions: S. cerevisiae sgs1 mgt1 strain, stronger effect = higher value
# In short: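 Read-out: growth inhibition vs vehicle controls. Cells: mutant yeast strain deficient in DNA damage repair.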
# [4] = NCI Yeast Anticancer Drug Screen. Data for the cln2 rad14 strain (AID 165);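 further: 0% = growth equal to vehicle treated cultures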; conditions: S. cerevisiae cln2 rad14 strain, stronger effect = higher value
# In short: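 cln2 rad14 yeast strain; compound exposure; growth inhibition read vs vehicle controls.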
# [5] = NCI Yeast Anticancer Drug Screen. Data for the bub3 strain (AID 167); conditions: S. cerevisiae bub3 mutant strain, stronger effect = higher value
# In short: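 Whole-cell yeast assay. The mutant strain was incubated with compounds, and growth inhibition was determined by comparison with vehicle-treated cells.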
# [6] = NCI Yeast Anticancer Drug Screen. Data for the mlh1 rad18 strain (AID 175); conditions: S. cerevisiae mlh1 rad18 strain growth inhibition, stronger effect = higher value
# In short: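 Yeast w/ defined DNA-repair lesions; compound exposure; growth vs vehicle controls → % inhibition.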
# [7] = at 5.0 µM (retest, dose inferred, filed as 0.5)
# [8] = at 50.0 µM (retest, dose inferred, filed as 5.0)
Structure (SMILES),"growth inhibition [1, 7]","growth inhibition [1, 8]",growth inhibition ([1]; at 50.0 µM),"growth inhibition [2, 7]","growth inhibition [2, 8]",growth inhibition ([2]; at 50.0 µM),"growth inhibition [3, 7]","growth inhibition [3, 8]",growth inhibition ([3]; at 50.0 µM),"growth inhibition [4, 7]","growth inhibition [4, 8]",growth inhibition ([4]; at 50.0 µM),"growth inhibition [5, 7]","growth inhibition [5, 8]",growth inhibition ([5]; at 50.0 µM),"growth inhibition [6, 7]","growth inhibition [6, 8]",growth inhibition ([6]; at 50.0 µM)
CC(C)C(OC(=O)c1ccc(NCC2=CC(=O)C=CC2=O)cc1)C(C)C,22%,37%,17%,15%,40%,11.3%,23%,53%,73% (active),21%,32%,73.8% (active),27%,61%,70.5% (active),17%,44%,-10.4%
C=CS(=O)(=O)c1ccc(C)cc1,0%,49%,84% (active),6%,70% (active),78.7% (active),7%,55%,81.4% (active),5%,31%,37.2%,4%,61%,75.8% (active),6%,87% (active),88.5% (active)
COc1cc(/C=C/C2=C(C)C(=O)CC(c3cc(OC)c(OC)c(OC)c3)C2C)cc(OC)c1OC (stereo not given),2%,-1%,-6.25%,-5%,22%,-1.7%,0%,25%,15.4%,-8%,-27%,75.8% (active),-2%,7%,2.1%,0%,-102%,42.6%
O=C(O)CSCc1cc2c3ccccc3sc2c2ccccc12,49%,99% (active),97.9% (active),29%,99% (active),97.2% (active),30%,98% (active),93.2% (active),52%,99% (active),97.7% (active),31%,99% (active),96.8% (active),35%,99% (active),98.5% (active)
Clc1ccccc1CCc1cc(-c2ccccc2)n[nH]1,-14%,97% (active),96.8% (active),-26%,98% (active),94.7% (active),-6%,97% (active),95.6% (active),-13%,97% (active),88.9% (active),16%,97% (active),93.2% (active),-4%,97% (active),97.7% (active)
O=[N+]([O-])c1ccc(NNS(=O)(=O)c2ccccc2)c([N+](=O)[O-])c1,3%,-7%,5.85%,-13%,-4%,16.3%,-3%,13%,10.3%,-33%,-17%,-18.2%,4%,13%,-2%,0%,16%,13.8%
COC1=C(OC)C(=O)C(SCc2ccco2)=CC1=O,37%,98% (active),50.6%,29%,99% (active),73.3% (active),53%,99% (active),77.3% (active),51%,90% (active),36.9%,56%,99% (active),62.1%,28%,77% (active),65%
CSc1ccc(NC(=S)SC(C)C)cc1Cl,15%,98% (active),99% (active),1%,99% (active),99.3% (active),19%,99% (active),99.4% (active),-32%,97% (active),99% (active),-6%,99% (active),99.4% (active),19%,99% (active),99% (active)
Brc1cccc[n+]1Cc1cc2ccccc2c2ccccc12,0%,91% (active),97.2% (active),32%,74% (active),97.5% (active),0%,88% (active),98.6% (active),-5%,70% (active),94.5% (active),-12%,91% (active),97.5% (active),1%,88% (active),97.9% (active)
COc1ccc2nc3cc(Cl)ccc3c(NCCC[N+](C)(C)CCCCCCCCCCCCCCCC[N+](C)(C)CCCNc3c4ccc(Cl)cc4nc4ccc(OC)cc34)c2c1,85% (active),99% (active),49.2%,76% (active),99% (active),43.6%,77% (active),98% (active),40.4%,76% (active),98% (active),76.6% (active),85% (active),99% (active),47.2%,92% (active),99% (active),97.8% (active)
